From paper PMC5540273 (PLoS ONE, 2017)
Like-named read-outs stand apart in the source and are kept apart here.

What was measured:
Conditions in all cases: n = 1
QSK = tested on: QSK
RAF1 = tested on: RAF1
RET = tested on: RET
RIOK1 = tested on: RIOK1
RIOK2 = tested on: RIOK2
RIOK3 = tested on: RIOK3
RIPK1 = tested on: RIPK1
RIPK2 = tested on: RIPK2
RIPK4 = tested on: RIPK4
RIPK5 = tested on: RIPK5
[1] = concentration: 1 μM, replicates: in singlicate
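Note: KINOMEscan kinase panel screen.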

SMILES | %Inh (QSK; [1]) | %Inh (RAF1; [1]) | %Inh (RET; [1]) | %Inh (RIOK1; [1]) | %Inh (RIOK2; [1]) | %Inh (RIOK3; [1]) | %Inh (RIPK1; [1]) | %Inh (RIPK2; [1]) | %Inh (RIPK4; [1]) | %Inh (RIPK5; [1]) | %Inh (QSK; 1 µM) | %Inh (RAF1; 1 µM) | %Inh (RET; 1 µM) | %Inh (RIOK1; 1 µM) | %Inh (RIOK2; 1 µM) | %Inh (RIOK3; 1 µM) | %Inh (RIPK1; 1 µM) | %Inh (RIPK2; 1 µM) | %Inh (RIPK4; 1 µM) | %Inh (RIPK5; 1 µM)
Cl.O=C(Nc1cccc(-c2nn3ncccc3c2-c2ccnc(Nc3cccnc3)n2)c1)c1c(F)cccc1F [GSK312879] | 0% | 87% | 31% | 31% | 11% | 0% | 0% | 18% | 15% | 0% |  |  |  |  |  |  |  |  |  | 
Cc1cccc(-c2nc(Nc3ccncc3)c3ccccc3n2)n1 [GW855857] | 0% | 39% | 9% | 0% | 0% | 35% | 4% | 71% | 0% | 0% |  |  |  |  |  |  |  |  |  | 
Cl.NC(=O)c1cccc(Nc2nccc(Nc3ccc(Oc4cccc(Cl)c4)c(Cl)c3)n2)c1 [GW659008] | 9% | 0% | 3% | 37% | 21% | 23% | 27% | 95.8% | 72% | 0% |  |  |  |  |  |  |  |  |  | 
COc1cc2ncnc(Nc3ccc4nc(-c5ccccc5)[nH]c4c3)c2cc1OC.Cl [GW282450] | 0% | 10% | 33% | 51% | 11% | 25% | 18% | 27% | 1% | 0% |  |  |  |  |  |  |  |  |  | 
Cn1ccc2ncnc(Oc3cccc(C(=O)Nc4ccccc4)c3)c21 | 0% | 5% | 14% | 38% | 0% | 23% | 0% | 15% | 18% | 0% |  |  |  |  |  |  |  |  |  | 
NC(=O)c1nnc2ccccc2c1N | 22% | 19% | 8% | 64% | 44% | 57% | 0% | 0% | 45% | 0% |  |  |  |  |  |  |  |  |  | 
Cc1ccc(NC(=O)Nc2cccc(C(F)(F)F)c2)cc1 [GSK955403] |  |  |  |  |  |  |  |  |  |  | 0% | 8% | 0% | 17% | 0% | 0% | 7% | 8% | 0% | 0%
Nc1ncnc2[nH]c(-c3ccccc3)nc12 [AH5015] | 0% | 42% | 0% | 0% | 4% | 0% | 16% | 6% | 17% | 8% |  |  |  |  |  |  |  |  |  | 
Cc1cccc(-c2nc(Nc3cccc(C(N)=O)c3)c3ccccc3n2)n1 [GW876019] | 0% | 17% | 0% | 50% | 0% | 26% | 19% | 0% | 0% | 0% |  |  |  |  |  |  |  |  |  | 
Cn1cncc1-c1ccc2ncnc(Nc3ccc(OCc4ccccc4)cc3)c2c1 [GW320571] | 16% | 13% | 0% | 32% | 26% | 15% | 18% | 93.1% | 0% | 0% |  |  |  |  |  |  |  |  |  | 
CC(C)(C)c1ccc(C(=O)Nc2cn3cc(-c4cccnc4)ccc3n2)cc1 | 0% | 0% | 14% | 34% | 33% | 9% | 27% | 26% | 0% | 17% |  |  |  |  |  |  |  |  |  | 
Cn1ccc2ncnc(Oc3ccc(Nc4nc5ccccc5[nH]4)cc3)c21 | 0% | 0% | 0% | 0% | 0% | 0% | 0% | 0% | 0% | 0% |  |  |  |  |  |  |  |  |  | 
Cc1cccc(-c2nc(C)cc(Nc3ccncc3)n2)n1 [GSK257997] | 0% | 100% | 18% | 20% | 16% | 14% | 8% | 19% | 7% | 0% |  |  |  |  |  |  |  |  |  | 
CN1C(=O)C(Nc2ccc(Cl)c(C(=O)O)c2)=C(c2ccc(Cl)cc2)C1=O [SB-404290] | 40% | 0% | 0% | 0% | 0% | 18% | 0% | 0% | 18% | 17% |  |  |  |  |  |  |  |  |  | 
COc1cccc(-c2cc(-c3c[nH]nc3-c3ccccn3)ccn2)c1 [GW680338] | 17% | 25% | 21% | 1% | 3% | 91.4% | 19% | 27% | 0% | 5% |  |  |  |  |  |  |  |  |  | 
CS(=O)(=O)c1ccc(-c2nc3n(c2-c2ccncc2)CCC3)cc1 [SKF-105942] | 0% | 16% | 0% | 0% | 0% | 0% | 0% | 0% | 100% | 2% |  |  |  |  |  |  |  |  |  | 
Cc1c(Cn2ccn3c(=O)cc(N4CCOCC4)nc23)cccc1C(F)(F)F [GSK2289044] | 3% | 5% | 8% | 3% | 34% | 5% | 9% | 10% | 0% | 0% |  |  |  |  |  |  |  |  |  | 
